Bioassay records (PubChem)
Sampled rows, rich in hits. Any-hit rate of the full collection: about 2.1%.
PrP 5UTR inh: suppresses PrP 5' UTR mRNA reporter expression | cell-based PrP 5' UTR mRNA reporter, plate reader | inhibition, % (no concentration beside the values) | 340,000 tested, 0.35% active | AID 488862; in the data active means inhibition above about 52%
PfHsp40 yeast: compounds rescuing yeast from Plasmodium falciparum HSP40 toxicity; S. cerevisiae expressing PfHsp40, growth rescue, ATP luminescence; growth rescue, % at 12.5 µM; 340,000 tested, 0.68% active; in the data active means growth rescue above about 28%, passing the limit was not always enough; inconclusive means no clear call, values can overlap the other calls;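 further: yeast W303a lacking pdr1 and pdr3 grown in galactose medium; growth measured after three days at 30 °C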
PrPC TRFRET: inhibitors of human cell surface prion protein PrPC; P04156; TR-FRET read-out; inhibition, % at 13.8 µM; 370,000 tested, 0.43% active; AID 720596; in the data active means inhibition above about 24%
CCHF vOTU inh: CCHFV vOTU protease inhibition; Pep-AMC fluorescence; inhibition, % at 11.5 µM; 370,000 tested, 0.55% active; AID 651958; in the data active means inhibition above about 30%
RN4220 kill: S. aureus RN4220 growth inhibition; AID 1259311; 330,000 tested, 0.33% active; OD600, 16 h; inhibition, % (no concentration beside the values); in the data active means inhibition above about 85%
ugtP null kill: compounds lethal to S. aureus RN4220 ugtP deletion mutant. growth inhibition, % (concentration not given with the values). AID 1259309. 330,000 tested, 0.54% active. OD600 growth, 16 h; in the data active means growth inhibition above about 68%
A number is an active result; - = inactive; ? = inconclusive; . = no result given.

SMILES	PrP 5UTR inh	PfHsp40 yeast	PrPC TRFRET	CCHF vOTU inh	RN4220 kill	ugtP null kill
Cc1ccc(C(=O)Nc2ccc(Cl)cc2C(=O)c2ccccc2)cc1	-	-	-	-	-	92
CC1CN(C(C)CO)C(=O)Cc2cc(NS(=O)(=O)c3cn(C)cn3)ccc2OC1CN(C)C(=O)Nc1ccc(F)cc1 (stereo unspecified)	.	.	.	.	-	-
CC(=O)Oc1ccc(C=NNC(=O)CCSc2ccccc2)cc1	.	.	.	.	-	-
O=C(Cn1ccc(C(F)(F)F)n1)NN=Cc1ccc2c(c1)OCO2	.	.	.	.	-	-
COc1ccc(C=NN=C2SCC(=O)N2c2c(C)n(C)n(-c3ccccc3)c2=O)cc1OC	.	.	.	.	-	-
Cc1cc(=O)n(-c2ccccc2Cl)[nH]1	-	-	-	-	-	-
CCN(CC)C(=O)CSc1nc(O)c(Cc2ccccc2)c(=O)n1-c1ccc(C)cc1	-	-	-	-	-	-
Cc1ccsc1C=NNC(=O)CCc1c(C)n[nH]c1C	.	.	.	.	-	-
CCCCOc1ccc(C(=O)Oc2ccc(C)nc2)cc1	-	-	-	-	-	-
CC(C)(C)c1cnnn1-c1ccc(C=O)cc1	-	-	-	-	-	-
CC(=NNc1ccc(Cl)cc1)C(=NO)C(=O)Nc1ccccc1	.	.	.	.	-	-
Cc1ccc(C(=O)CC(=O)c2ccc(C)cc2O)cc1	-	-	-	-	-	-
Oc1c(Br)cc(Br)cc1C=NNc1ccc(Cl)nn1	.	.	.	.	-	99.6
Cc1ccc2c(c1)N(C)/C(=C/c1cccc[n+]1C)S2	-	-	-	-	-	100.6
O=C(C1=CC(c2ccc(C(F)(F)F)cc2)CC(OCCCCO)O1)N1CCN(Cc2ccc3c(c2)OCO3)CC1 (stereo unspecified)	.	.	.	.	-	-
Cn1c(O)c(C=Nc2ccc(N3CCOCC3)cc2)c(=O)n(C)c1=S	-	68	-	-	-	-
CCCCC/C=C/C1=CC(=O)C[C@H](c2ccc(OC)cc2)C1	-	44.0	-	-	-	-
Nc1nnnn1N=Cc1ccccc1OCc1ccccc1	.	.	.	.	-	-
Cc1ccc(O)c(C2=NNC(O)(C(F)(F)F)C2)c1 (stereo unspecified)	-	39	-	-	.	.
CCn1c(CNc2ccc(Cl)cc2)nnc1SCc1ccc(C)cc1	-	?	-	-	-	-
Cn1c(SCC(=O)N2c3ccccc3Sc3ccc(Cl)cc32)nnc1-c1ccco1	-	36.2	-	-	-	-
CC(C(=O)NCCc1c[nH]c2ccccc12)C1C[C@@]1(C)C(NC(=O)OCc1ccccc1)c1ccccc1 (stereo partly specified)	.	.	.	.	-	-
COC(=O)c1ccccc1C(=O)N1CCCC(C(=O)c2ccc(OC)c(OC)c2)C1 (stereo unspecified)	-	-	-	-	-	-
Cc1cccc(NC(=O)CCC(=O)NN=Cc2ccncc2)c1	.	.	.	.	-	-
O=C(/C=C/c1cccc(C(F)(F)F)c1)Nc1cccc(C(F)(F)F)c1	-	83	-	-	100	100
SMILES	PrP 5UTR inh	PfHsp40 yeast	PrPC TRFRET	CCHF vOTU inh	RN4220 kill	ugtP null kill
CCOC(=O)N1CCN(C(=O)C2CCN(C(=O)c3ccccc3C)CC2)CC1	-	703.5	-	-	.	.
COc1cccc(N2C(CC(C)=O)c3ccccc3S2(=O)=O)c1 (stereo unspecified)	.	.	.	.	-	-
CC(C)(C)c1cc([N+](=O)[O-])cc(C(C)(C)C)c1O	.	.	-	-	88.0	93.0
COc1cc(C2OCC3C(c4ccc5c(c4)OCO5)OCC23)ccc1O (stereo unspecified)	.	.	.	.	-	-
COc1ccc(/C=C/c2ccc3c(Br)ccc(O)c3n2)cc1	-	-	-	-	-	-
O=[N+]([O-])c1ccccc1-c1cc(-c2ccccc2O)n[nH]1	-	48.6	-	-	-	-
CCOC(=O)c1cnc(-c2ccccc2)nc1Oc1ccccc1	-	-	-	-	-	86
CC(/C=C/c1ccco1)=NNC(=O)Cc1cccs1	.	.	.	.	-	-
CCCOc1ccc2oc(=O)c3c(c2c1)CCCN3C(=O)CN1CCc2ccccc2C1	-	-	-	-	-	86
COc1ccc(C2CC(=O)C=C(c3cccc(Br)c3)C2)cc1OC (stereo unspecified)	.	.	.	.	-	-
CCOc1ccc(/C=C2\SC(=S)N(CCCC(=O)NCCCN3CCOCC3)C2=O)cc1	81	-	-	-	-	-
O=C1C=C(c2ccccc2)C[C@H](c2cccs2)[C@H]1n1nnc([N+](=O)[O-])n1	-	-	-	-	-	100
CCn1c(NN=O)nc2ccccc21	-	140.2	-	-	-	-
COc1ccc2c(c1)N(C)/C(=C/c1cccc[n+]1C)S2	-	-	-	-	-	89.6
C=CCNc1nc(-c2ccccn2)nnc1-c1ccccc1	-	354	-	-	-	-
COc1ccc(C=NNC(=O)CCNc2n[nH]c(=O)[nH]c2=O)c(OC)c1	.	.	.	.	-	-
C=CCNC(=O)c1cn(CC)c2cc(N3CCN(C(=O)c4ccco4)CC3)c(F)cc2c1=O	-	-	-	-	94	98
CCN1C(=O)c2cccc3c(S(=O)(=O)Nc4nc(C)cs4)ccc1c23	-	-	.	.	-	95.4
C[C@@H]1CN(c2c(F)c(F)c3c(=O)c(C(=O)O)cn(C4CC4)c3c2F)C[C@H](C)N1	-	-	-	-	96	97
COc1ccc2c(c1OC)c(=O)n1c3ccc(OC(C)C(=O)NCCN4CCOCC4)cc3c3ccnc2c31 (stereo unspecified)	-	-	-	-	-	-
O=C(NN=C/C(Br)=C/c1ccccc1)C(O)c1ccccc1 (stereo unspecified)	.	.	.	.	-	-
O=C(O)c1cc(N/N=C/c2ccc(N3CCOCC3)s2)ccc1Cl	-	-	-	31.2	.	.
CC1CCN(c2nc(-c3ccccc3)cc(C(F)(F)F)n2)CC1	-	-	-	-	-	88
Cc1cc(C)c(C)c(OCCCOc2cccc3cccnc23)c1	-	93	-	-	-	-
CC(=O)Nc1cccc(NC(=O)/C=C/c2ccc(S(=O)(=O)N3CCOCC3)cc2)c1	-	-	-	-	-	-
SMILES	PrP 5UTR inh	PfHsp40 yeast	PrPC TRFRET	CCHF vOTU inh	RN4220 kill	ugtP null kill
CC1CN(C(C)CO)C(=O)Cc2cc(NS(C)(=O)=O)ccc2OC1CN(C)CC1CC1 (stereo unspecified)	.	.	.	.	-	-
COc1cccc(-c2cc(C(F)(F)F)nc(N3CCC(C)CC3)n2)c1	-	-	-	-	-	94
CCOc1cccc(/C=N/NC(=O)c2cc(-c3cccn3C)n[nH]2)c1O	-	36.3	-	-	.	.
Cc1ccc2c(c1)S/C(=C/c1ccc[n+](C)c1)N2CCO	-	-	-	-	-	-
COc1cc([N+](=O)[O-])cc(/C=N/NC(=O)c2cc(C)nc3ccccc23)c1O	-	32	-	-	.	.
O=C(Nn1c(=O)[nH]c2ccsc2c1=O)c1ccccc1	-	-	-	-	98	100
